Laboratory results from PubChem BioAssay (Tox21).
Records with an inconclusive call do not appear. Calls of active or inactive are those of the source. Unless noted, the call rests on the fitted dose curve; in most records, active means well fitted curve in the direction sought with a large enough effect in the repeat runs; inconclusive means weak or mixed curves; inactive means no such curve, though single readings can be large; an effect the other way counts as inactive or inconclusive.

What was measured:
[1] = qHTS assay to identify small molecule agonists of the vitamin D receptor (VDR) signaling pathway - cell viability counter screen (AID 743224); further: series mostly up to about 63 µM; nearly all actives have a fitted effect of over 50% in size
Outline: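 Counter screen run in the same wells as the VDR-bla reporter assay: CellTiter-Glo luminescence, 30 min at room temperature, after 16 h compound treatment at 37C of cells pre-plated for 4 h.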

[2] = qHTS assay to identify small molecule antagonists of the vitamin D receptor (VDR) signaling pathway - cell viability counter screen (AID 743225); further: nearly all actives have a fitted effect of over 50% in size
Outline: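 Cells (VDR-UAS-bla HEK 293T) are plated, rested 4 h at 37C, dosed with compound and 3 nM final 1-alpha,25-dihydroxy vitamin D3, and incubated 16 h. Viability is taken from CellTiter-Glo luminescence in the reporter wells.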

[3] = qHTS assay to identify small molecule agonists of the NFkB signaling pathway (AID 1159509; active means well fitted curve in the direction sought with a large enough effect in the signal ratio in the repeat runs, not every such curve was filed as active; the % refers to the signal ratio; further: series mostly up to about 61 µM)
Outline: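 Beta-lactamase reporter assay run in quantitative high-throughput format on an NF-kB-responsive ME-180 line, with 5 hr compound treatment and a FRET-based blue/green fluorescence readout.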

[4] = qHTS assay to identify small molecule agonists of the NFkB signaling pathway - cell viability counter screen (AID 1159515; calls by dose curve; further: series mostly up to about 61 µM; nearly all actives have a fitted effect of over 55% in size)
Outline: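 Read by CellTiter-Glo luminescence (30 min, room temperature) in the wells also used for the beta-lactamase FRET read. ME-180 NFkB-bla cells at 2,000 per well were plated overnight, then exposed to compound for 5 hr at 37 C.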

[5] = qHTS assay to identify small molecule agonists of the endoplasmic reticulum stress response signaling pathway (AID 1159516; active means well fitted activation curve with a large enough effect in the signal ratio in the repeat runs, not every such curve was filed as active; the % refers to the signal ratio)
Outline: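 Ratiometric FRET readout (405 nm excitation; 460 and 530 nm emission) of a beta-lactamase gene driven by the ER stress response element, after 2 hr substrate loading. HeLa ESRE-bla cells were seeded overnight and treated with compounds for only 5 hr at 37 C.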

[6] = qHTS assay to identify small molecule agonists of the endoplasmic reticulum stress response signaling pathway - cell viability counter screen (AID 1159517; calls by dose curve; further: series mostly up to about 61 µM; nearly all actives have a fitted effect of over 50% in size)
Outline: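 After overnight attachment, ESRE-bla HeLa cells were treated with Tox21 library compounds for 5 hr. CellTiter-Glo luminescence, read 30 min post-addition at room temperature, reported viability.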

[7] = qHTS assay to identify small molecule antagonists of the retinoid-related orphan receptor gamma (ROR-gamma) signaling pathway - cell viability counter screen (AID 1159520); further: nearly all actives have a fitted effect of over 50% in size
Outline: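 Cytotoxicity was read from cellular ATP (CellTiter-Glo luminescence) after 16 hr at 37 C with 1 uM doxycycline induction. The inducer was added 2 hr after compound transfer to Tet-on ROR gamma CHO cells.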

[8] = target: Nuclear receptor ROR-gamma (Homo sapiens) (UniProt P51449); experiment: qHTS assay to identify small molecule antagonists of the retinoid-related orphan receptor gamma (ROR-gamma) signaling pathway (AID 1159521)
Outline: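 RORγ antagonism is scored from reduced reporter luminescence in Tet-on CHO cells. Induction used 1 uM final doxycycline hyclate for 16 h at 37 C, following a 2 h compound exposure.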

[9] = qHTS assay to identify small molecule agonists of the AP-1 signaling pathway - cell viability counter screen (AID 1159525; calls by dose curve; further: nearly all actives have a fitted effect of over 55% in size)
Outline: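 Intracellular ATP by Cell Titer Glo luminescence (30 min, RT) in the same ME-180 AP-1-bla wells after the 5 h compound exposure at 37 °C. Normalised to tetra n-octyl ammonium bromide and DMSO controls.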

[10] = qHTS assay to identify small molecule agonists of the AP-1 signaling pathway (AID 1159526; calls by dose curve)
[11] = target: Retinoic acid receptor RXR-alpha (Homo sapiens) (UniProt P19793); experiment: qHTS assay to identify small molecule agonists of the RXR signaling pathway (AID 1159527; calls by dose curve; further: nearly all actives have a fitted effect of over 35% in size)
Chain of Retinoic acid receptor RXR-alpha (Homo sapiens) (P19793 whole entry, looked up): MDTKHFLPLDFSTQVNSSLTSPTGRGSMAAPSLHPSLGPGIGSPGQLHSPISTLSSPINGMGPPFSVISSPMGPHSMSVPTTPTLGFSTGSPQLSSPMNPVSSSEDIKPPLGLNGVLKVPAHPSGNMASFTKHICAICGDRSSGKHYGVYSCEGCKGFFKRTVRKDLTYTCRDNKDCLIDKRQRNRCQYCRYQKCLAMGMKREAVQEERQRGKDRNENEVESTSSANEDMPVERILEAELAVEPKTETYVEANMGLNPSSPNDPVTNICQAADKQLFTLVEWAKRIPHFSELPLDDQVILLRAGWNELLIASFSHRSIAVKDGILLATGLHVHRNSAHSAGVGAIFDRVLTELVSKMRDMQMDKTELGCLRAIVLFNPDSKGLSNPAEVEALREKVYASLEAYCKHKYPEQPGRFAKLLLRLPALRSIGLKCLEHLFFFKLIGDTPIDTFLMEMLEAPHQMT
Outline: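 qHTS of the Tox21 10K library in GeneBLAzer RXR-alpha HEK 293T cells carrying a beta-lactamase reporter […]; 16 hr treatment, 9-cis retinoic acid as agonist control, FRET read-out.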

[12] = qHTS assay to identify small molecule agonists of the RXR signaling pathway - cell viability counter screen (AID 1159529)
Outline: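 Cell viability is measured by CellTiter-Glo luminescence, 30 min at room temperature, in wells already read for beta-lactamase. Engineered HEK 293T cells (RXR-alpha-UAS-bla) are dosed 16 hr at 37 C. Tetraoctyl ammonium bromide serves as positive control.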

[13] = qHTS assay to identify small molecule antagonists of the retinoid acid receptor (RAR) signaling pathway - cell viability counter screen (AID 1159551); further: nearly all actives have a fitted effect of over 35% in size
Outline: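 Cytotoxicity counter screen: ATP content quantified by CellTiter-Glo luminescence in C3RL4 cells treated 6 hr at 37 C with compound and retinol (1 uM final). Cells plated at 1,000/well and cultured overnight before dosing.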

[14] = qHTS assay to identify small molecule antagonists of the retinoic acid receptor (RAR) signaling pathway (AID 1159552; further: nearly all actives have a fitted effect of over 50% in size)
Outline: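 Quantitative HTS in C3RL4 RARE-luciferase reporter cells. Compounds were added with 1 uM (final) retinol; luminescence was read after 6 hr.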

[15] = qHTS assay to identify small molecule agonists of the retinoic acid receptor (RAR) signaling pathway (AID 1159553); further: potency means the concentration at half of the fitted maximal effect
Outline: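 Luminescence was measured 30 min after luciferase reagent addition at room temperature. Before that, C3RL4 reporter cells (1,000 per well, plated overnight) were treated with compound for 6 hr at 37 C and 5% CO2.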

[16] = qHTS assay to identify small molecule antagonists of the estrogen related receptor (ERR) signaling pathway from Tox21 library - cell viability counter screen (AID 1224834); further: nearly all actives have a fitted effect of over 30% in size
Outline: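 CellTiter-Fluor fluorescence, read after 30 min at 37 C, measures viability of ERR cells. Cells plated at 2,000/well and incubated 6 h before pin-tool compound addition, then exposed 17.5 hours at 37 C.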

[17] = target: Luciferin 4-monooxygenase (Photinus pyralis) (UniProt P08659); experiment: qHTS assay to identify small molecule inhibitors of firefly luciferase (AID 1224835); further: nearly all actives have a fitted effect of over 25% in size; further: potency means the concentration at half of the fitted maximal effect
Chain of Luciferin 4-monooxygenase (Photinus pyralis) (P08659 whole entry, looked up): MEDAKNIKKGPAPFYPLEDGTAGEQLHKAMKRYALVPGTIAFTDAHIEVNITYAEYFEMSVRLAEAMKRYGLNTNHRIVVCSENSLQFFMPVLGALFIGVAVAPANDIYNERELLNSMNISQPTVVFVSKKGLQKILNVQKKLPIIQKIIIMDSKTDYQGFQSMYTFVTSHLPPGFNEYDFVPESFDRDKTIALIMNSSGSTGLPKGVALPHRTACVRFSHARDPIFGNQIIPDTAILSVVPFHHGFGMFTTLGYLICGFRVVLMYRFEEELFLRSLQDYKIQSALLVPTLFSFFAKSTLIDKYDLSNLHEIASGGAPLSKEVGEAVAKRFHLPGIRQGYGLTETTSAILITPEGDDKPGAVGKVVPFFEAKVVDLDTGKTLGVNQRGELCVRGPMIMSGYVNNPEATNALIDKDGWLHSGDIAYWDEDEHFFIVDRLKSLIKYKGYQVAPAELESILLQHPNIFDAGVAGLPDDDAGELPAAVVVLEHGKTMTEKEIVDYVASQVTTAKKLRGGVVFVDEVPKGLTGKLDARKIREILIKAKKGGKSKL
Outline: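 Inhibition of purified Photinus luciferase is measured by luminescence. Substrate levels (D-luciferin, ATP) sit at their KM values. Each compound is tested in a concentration series.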

[18] = target: Nuclear receptor subfamily 1 group I member 3 (Homo sapiens) (UniProt Q14994); experiment: qHTS assay to identify small molecule antagonists of the constitutive androstane receptor (CAR) signaling pathway (AID 1224838);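 further: HepG2 cells stably expressing hCAR with CYP2B6 luciferase reporter stimulated by CITCO; nearly all actives have a fitted effect of over 40% in size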
Chain of Nuclear receptor subfamily 1 group I member 3 (Homo sapiens) (Q14994 whole entry, looked up): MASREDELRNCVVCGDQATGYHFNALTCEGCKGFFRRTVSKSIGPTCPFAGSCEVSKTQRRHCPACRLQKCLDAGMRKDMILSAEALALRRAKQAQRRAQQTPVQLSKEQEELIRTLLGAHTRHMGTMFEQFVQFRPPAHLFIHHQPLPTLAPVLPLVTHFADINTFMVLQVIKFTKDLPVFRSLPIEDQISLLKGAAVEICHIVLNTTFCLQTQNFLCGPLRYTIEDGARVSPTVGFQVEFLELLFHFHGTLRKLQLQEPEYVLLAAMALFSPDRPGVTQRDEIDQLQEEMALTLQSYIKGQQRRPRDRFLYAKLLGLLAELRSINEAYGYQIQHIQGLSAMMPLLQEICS
Outline: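 Antagonism measured as luciferase signal (ONE-Glo, 30 min, room temperature) in CAR-stimulated cells: HepG2-CYP2B6-hCAR double-stable line exposed 24 hr at 37 C to compound in a 15-point series plus 50 nM CITCO.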

[19] = qHTS assay to identify small molecule agonists of the constitutive androstane receptor (CAR) signaling pathway - cell viability counter screen (AID 1224836); further: series mostly up to about 92 µM; nearly all actives have a fitted effect of over 45% in size
Outline: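 Counter screen multiplexed with the CAR reporter readout: HepG2 cells co-transfected with hCAR and the CYP2B6-2.2kb construct receive a 15-concentration compound series and 0.75 uM PK11195 (final), then CellTiter-Fluor fluorescence is read after 23 h.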

[20] = qHTS assay to identify small molecule antagonists of the constitutive androstane receptor (CAR) signaling pathway - cell viability counter screen (AID 1224837); further: series mostly up to about 92 µM; nearly all actives have a fitted effect of over 45% in size
Outline: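 Cytotoxicity counter-screen: CellTiter-Fluor fluorescence after 23 h compound exposure (15-point qHTS) in double-stable HepG2-CYP2B6-hCAR cells, with 50 nM CITCO added.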

Measured: Potency

CN(C)CCCCl
not listed: [19] | [20]
inactive: all other assays above

CC1(C)Cc2cccc(N)c2O1
not listed: [1] | [9]
inactive: all other assays above

CC(C)(CO)C(O)C(=O)NCCCO (stereo not given)
not listed: [9]
inactive: all other assays above

Cc1ccc2c(c1)C(=O)c1ccccc1C2=O
active: [15] 4.31 µM | [17] 14.1 µM
not listed: [9]
inactive: all other assays above

C=CC(=O)CCCCC
not listed: [2] | [14] | [15]
inactive: all other assays above

CC(=O)OC(C)=O
not listed: [19]
inactive: all other assays above
